# Results filed as inconclusive are left out. Activity calls are given as the source filed them. Calls follow the shape of the dose curve; as a rule, active = well fitted cell-killing curve with a large enough effect; inconclusive = small, poorly fitted or top-dose-only effect, or effect the other way; inactive = no such curve, though single readings can be large or run the other way.
# Assay: Quantitative High-Throughput drug screen in 47 multiple myeloma cell lines against the NCATS MIPE library collection: KMS12PE_JCRB cell viability assay (AID 1918972); also: nearly all actives have a fitted effect of over 30% in size
# Conditions: KMS12PE myeloma viability, CellTiter-Glo ATP, 48 h; series mostly up to 45.8 µM; viability: at the top concentration
# Text: PI: Beverly A. Mock Ph.D.
# Laboratory of Cancer Biology and Genetics,
# Center for Cancer Research, National Cancer Institute,
# National Institute of Health, Bethesda, Maryland
# Drug resistance and disease progression are common in multiple myeloma (MM) patients, underscoring the need for new therapeutic combinations. […] We hypothesized that effective combinations would reduce MYC expression and enhance p16 activity. […] These preclinical data identify potentially useful drug combinations for evaluation in drug-resistant MM and reveal potential mechanisms of combined drug sensitivity.
# Described herein is the primary MIPE qHTS used to cherrypick compounds. Validated compounds were then further tested for potential synergistic activiy.
# [1] Peat TJ, Gaikwad SM, Dubois W, Gyabaah-Kessie N, Zhang S, Gorjifard S, Phyo Z, Andres M, Hughitt VK, Simpson RM, Miller MA, Girvin AT, Taylor A, Williams D, D'Antonio N, Zhang Y, Rajagopalan A, Flietner E, Wilson K, Zhang X, Shinn P, Klumpp-Thomas C, McKnight C, Itkin Z, Chen L, Kazandijian D, Zhang J, Michalowski AM, Simmons JK, Keats J, Thomas CJ, Mock BA. Drug combinations identified by high-throughput screening promote cell cycle transition and upregulate Smad pathways in myeloma. Cancer Lett. 2023 Aug 1;568:216284. doi: 10.1016/j.canlet.2023.216284. Epub 2023 Jun 24. PMID: 37356470; PMCID: PMC10408729.
# SEQUENCE No. (e.g., 1, 2, 3, etc.); […] (e.g., Cells, Incubation, Reagent, etc.); VALUE and DESCRIPTION.
# 1; Cells; 5 uL; white, solid bottom 1536-well Greiner assay plate.
# 2; Compounds; 23 nL; Kalypsis pin tool (Wako USA) equipped with a 1536-well pin head to transfer to the assay plates.
# 3; Incubation; 48 hours; 37C incubation.
# 4; Reagent;5uL; CellTiter Glo (Promega).
# 5; Detector; 425V; Luminescence; Viewlux PerkinElmer.
# NOTES (numbers refer to Sequence numbers above)
# 1. The cell-based screening methods employed in this study were like those previously published. Briefly, the corresponding myeloma cell lines were screened in 1,536-well plates with 500 cells, 5-uL per well for inhibition of cell viability (assessed by measuring ATP levels with CellTiterGlo).
# 2. NCATS MIPE 4.0 library of approved and investigational drugs were added using the Kalypsis pin tool. Wells treated with DMSO only for 100% viability and media only wells for 0% viability were used as controls.
# 3. The assay plates were covered and incubated for 48 hours in a 37C, 5% CO2 incubator with controlled humidity.
# 4. After 48 hours, CellTilter-GloTM luminescent substrate mix (Promega) reagent was added to the assay plate and plates we incubated for 5 min at room temperature.
# 5. Signal was measured as median relative luminescence units on a ViewLux (PerkinElmer) multiplate reader.
# [1] Heske CM, Davis MI, Baumgart JT, Wilson K, Gormally MV, Chen L, Zhang X, Ceribelli M, Duveau DY, Guha R, Ferrer M, Arnaldez FI, Ji J, Tran HL, Zhang Y, Mendoza A, Helman LJ, Thomas CJ. Matrix Screen Identifies Synergistic Combination of PARP Inhibitors and Nicotinamide Phosphoribosyltransferase (NAMPT) Inhibitors in Ewing Sarcoma. Clin Cancer Res. 2017 Dec 1;23(23):7301-7311. doi: 10.1158/1078-0432.CCR-17-1121. Epub 2017 Sep 12. PMID: 28899971; PMCID: PMC6636827.
# Potency is read from the fitted curve at half-maximal effect.
Compound,Potency,viability
CC(O)(CS(=O)(=O)c1ccc(F)cc1)C(=O)Nc1ccc(C#N)c(C(F)(F)F)c1 (stereo not given),1.66 µM (active),
CN(C)[C@@H]1C(=O)C(C(N)=O)=C(O)[C@@]2(O)C(=O)C3=C(O)c4c(O)cccc4[C@@](C)(O)[C@H]3C[C@@H]12,,107% (inactive)
C[C@@H]1[C@@H](CC(C[C@H]2O[C@@H]3O[C@]4(C)CC[C@@H]5[C@H](C)CC[C@@H]([C@H]2C)[C@@]35OO4)C[S+](=O)([O-])c2ccc(COC(=O)N(C)C)cc2)O[C@@H]2O[C@]3(C)CC[C@H]4[C@H](C)CC[C@@H]1[C@@]24OO3 (stereo not given in full),0.0833 µM (active),
CNC(=O)N1N=C(c2ccc(N)cc2)c2cc3c(cc2CC1C)OCO3 (stereo not given),2.35 µM (active),
COC[C@H]1OC(=O)c2coc3c2[C@@]1(C)C1=C(C3=O)C2CCC(=O)[C@@]2(C)C[C@H]1OC(C)=O (stereo not given in full),16.6 µM (active),
NCC1(CC(=O)O)CCCCC1,,99.1% (inactive)
Cc1cc(SCc2sc(-c3ccc(C(F)(F)F)c(F)c3)nc2C)ccc1OCC(=O)O,18.7 µM (active),
O=C1CC[C@@]2(O)[C@H]3Cc4ccc(O)c5c4[C@@]2(CCN3CC2CC2)[C@H]1O5,,132% (inactive)
CC1=C2C[C@@H]3[C@@H](CC=C4C[C@@H](O)CC[C@@]43C)[C@@H]2CC[C@]12O[C@H]1C[C@H](C)CN[C@H]1[C@H]2C,,131% (inactive)
Cc1cccc(C)c1NC(=O)CN1CCCC1=O,,109% (inactive)
C#CCN(C)[C@H](C)Cc1ccccc1,,102% (inactive)
N[C@@H](Cc1ccc(N(CCCl)CCCl)cc1)C(=O)O,16.6 µM (active),
CNCC(O)c1ccc(O)cc1 (stereo not given),,91% (inactive)
CCCC(C)(COC(N)=O)COC(=O)NC(C)C (stereo not given),,98% (inactive)
Cn1c(CCCC(=O)O)nc2cc(N(CCCl)CCCl)ccc21,,148% (inactive)
Cc1sc2c(c1C)C(c1ccc(Cl)cc1)=N[C@@H](CC(=O)OC(C)(C)C)c1nnc(C)n1-2,0.0296 µM (active),
CN1CCN(C(=O)O[C@H]2c3nccnc3C(=O)N2c2ccc(Cl)cn2)CC1,,117% (inactive)
O=C(O)C(=O)c1cn(Cc2ccccc2)c2ccc(-c3ccc(OC(F)(F)F)cc3)cc12,7.43 µM (active),
C[C@@H]1[C@@H](C(=O)C[C@H]2O[C@@H]3O[C@]4(C)CC[C@@H]5[C@H](C)CC[C@@H]([C@H]2C)[C@@]35OO4)O[C@@H]2O[C@]3(C)CC[C@H]4[C@H](C)CC[C@@H]1[C@@]24OO3,0.0833 µM (active),
C[C@@H]1O[C@@H](O[C@H]2C[C@@H](O)[C@]3(CO)[C@H]4[C@H](O)C[C@]5(C)[C@@H](C6=CC(=O)OC6)CC[C@]5(O)[C@@H]4CC[C@]3(O)C2)[C@H](O)[C@H](O)[C@H]1O,0.0105 µM (active),
CN(C)CCN(C)CCc1ccc(Cl)c(Cl)c1,23.5 µM (active),
Cn1cc(C2=C(c3cn(C4CCN(Cc5ccccn5)CC4)c4ccccc34)C(=O)NC2=O)c2ccccc21,2.35 µM (active),
CC(C)CC(N(C)C)C1(c2ccc(Cl)cc2)CCC1 (stereo not given),,105% (inactive)
O=c1[nH]c2ccccc2n1CCCN1CCC(n2c(=O)[nH]c3cc(Cl)ccc32)CC1,18.7 µM (active),
CN(C)CCc1ccc(O)cc1,,97.6% (inactive)

# Reference: PubChem BioAssay (NCATS)
